# Data published in the supplement of paper PMC6897291.
# Tested on: U-2932
# Assay: growth inhibition by drug plus 177Lu-lilotomab satetraxetan (1 - RLU/untreated control) (fraction); higher = stronger inhibition
# Conditions: 10 nM; time (day): 3; 177Lu-lilotomab satetraxetan 1 ug/ml
# Method in brief: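 A radiolabelled anti-CD37 antibody conjugate (~600 MBq/mg) was applied for 18 h at 0.5 µg/ml to RIVA and 1 µg/ml to U-2932 cells, with untreated cells run alongside. All cells were washed and seeded at 3,000 cells/well onto library-printed plates at 10/100 nM (RIVA) or 10/1,000 nM (U-2932). Growth inhibition was based on RealTime-Glo luminescence compared with untreated no-drug wells. Daily reads began on day 3 after 1 h at 37°C, with each value being 1 − RLU/mean of the 48 such wells on that plate.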
row,Compound,growth inhibition by drug plus 177Lu-lilotomab satetraxetan
1,Cn1cc(C2=C(c3cn(C4CCN(Cc5ccccn5)CC4)c4ccccc34)C(=O)NC2=O)c2ccccc21,-0.0756
2,O=C(Oc1ccc([N+](=O)[O-])cc1)N1CCC(C(O)(c2ccc3c(c2)OCO3)c2ccc3c(c2)OCO3)CC1,-0.0245
3,O=C(O)c1nn(Cc2ccc(Cl)cc2Cl)c2ccccc12 [Lonidamine],0.0325
4,N.N.[Cl][Pt][Cl] [Cisplatin],0.000302
5,O=P1(N(CCCl)CCCl)NCCCO1 (configuration not stated) [Cyclophosphamide monohydrate],-0.0289
6,CCC1(c2ccc(N)cc2)CCC(=O)NC1=O (configuration not stated) [Aminoglutethimide (Cytadren)],-0.0302
7,Cc1cc2c(C(C)C)c(O)c(O)c(C=O)c2c(O)c1-c1c(C)cc2c(C(C)C)c(O)c(O)c(C=O)c2c1O [Gossypol],-0.115
8,CC(O)(CS(=O)(=O)c1ccc(F)cc1)C(=O)Nc1ccc(C#N)c(C(F)(F)F)c1 (configuration not stated) [Bicalutamide (Casodex)],0.0109
9,CC(C)[C@]12O[C@H]1[C@@H]1O[C@]13[C@]1(O[C@H]1C[C@H]1C4=C(CC[C@@]13C)C(=O)OC4)[C@@H]2O [Triptolide],0.468
10,CN(C)CCN(C)CCc1ccc(Cl)c(Cl)c1,-0.0419
11,C=C1C[C@@H]2[C@H](CC[C@]3(C)C(=O)CC[C@@H]23)[C@@]2(C)C=CC(=O)C=C12 [Exemestane],0.052
12,CC[C@@H](C(=O)[C@@H](C)[C@@H](O)[C@H](C)[C@@H]1O[C@@H]([C@@H](CC)C(=O)O)CC[C@@H]1C)[C@H]1O[C@]2(C=C[C@@H](O)[C@]3(CC[C@@](C)([C@H]4CC[C@](O)(CC)[C@H](C)O4)O3)O2)[C@H](C)C[C@@H]1C [Salinomycin (Procoxacin)],0.0566
